Source: ChEMBL document CHEMBL3988442, “University of Dundee, Small-Polar-MMV Screening Library” (2021)
Screen size: about 48,000 compounds; about 13,000 (27%) showed an effect of 50% or more. The list shows a part of the results.

Test system: Wolbachia pipientis
Assay: Anti-Wolbachia Cell-Based Screen
Assay type: functional
Design: scale not given: in the data most compounds retested in dose-response had high values
Settings: 5 µM

SMILES	Percent Effect [%]
Cn1ccnc1C(=O)N1CCC(Cn2cc(-c3ccsc3)nn2)CC1	0.3036
CC(=O)N1CCCCCC1C1CCN(Cc2nc(C(C)C)no2)CC1.Cl (stereo unspecified)	9.412
Cl.NCC(=O)N1CCC(c2ccnc(Nc3cc(C(F)(F)F)ccn3)n2)C1 (stereo unspecified)	119.4
OCC1(O)CCCN(Cc2ccc(-c3cc[nH]n3)s2)CC1 (stereo unspecified)	3.83
COC(=O)NCC(=O)N1CCC(Oc2cccc(C)c2)CC1	-5.707
CC1CCN(S(=O)(=O)NCCCn2cncn2)CC1	4.517
COc1ccccc1CC(NC(=O)N1CCC[C@@H]1CO)C(C)C (stereo partly specified)	-5.452
CC(C)c1cc(N2CCC(N(C)C)C2)n2nccc2n1 (stereo unspecified)	10.32
Cc1nccn1-c1cc(CNC(=O)N2CCSCC2)ccn1	-3.633
CCN(C)CC(=O)N1CCc2nc(NC)nc(C(=O)N3CCCC3)c2C1	92.7
CCOc1ccc(C(=O)N(CCOC)Cc2c(C)nn(CC)c2C)o1	-1.11
CNc1nc(C)cc(NC2CCCN(C3Cc4ccccc4C3)C2)n1 (stereo unspecified)	43.21
Cc1[nH]nc2ncc(C(=O)N3CCN(CC(C)C)CC3)cc12	0.1242
O=C1CN(C(=O)CSC2CCCc3ccccc32)CCN1 (stereo unspecified)	-8.523
CN(C)CCN(C)C(=O)Cn1cccc2cc(-c3ccc(F)cc3)nc1-2	149.6
O=C(NCCN1CCOCC1)N(Cc1ccoc1)C1CCCCC1	0.09271
CCC(Cn1ccc2[nH]c(=O)c(C#N)cc2c1=O)OC (stereo unspecified)	-23.91
Cc1ccc(Cl)cc1C(=O)N1CCC2(CC1)c1ccccc1[C@@H](N)[C@@H]2O	-15.25
O=C(NCCNCc1cccc2c1OCCCO2)C1CCCC1	-19.03
CC(C)S(=O)(=O)NCC1CCCN(C(=O)c2ccc3c(c2)OCCO3)C1 (stereo unspecified)	-10.13
O=C1CCC(C(=O)N(Cc2ccsc2)CC2CCCO2)=NN1 (stereo unspecified)	39.45
COCC1CN(Cc2c(C)noc2C)Cc2ccnn2C1.O=C(O)C(F)(F)F.O=C(O)C(F)(F)F (stereo unspecified)	-2.816
Cc1noc([C@@]23CCO[C@@H]2CCN(C(=O)c2cc(C)[nH]c2C)C3)n1	12.25
O=C(NC1(c2cccc(F)c2)CCOCC1)c1ccoc1	-9.671
N#Cc1cccc(CN2CC[C@@H]3CO[C@@H](CN4CCCC4)[C@@H]3C2)c1.O=C(O)C(F)(F)F.O=C(O)C(F)(F)F	-0.4401
Cn1c(CN2CCOCC2)cc(=O)c(O)c1CN1CCOCC1	102.7

SMILES	Percent Effect [%]
Cc1nc(C)c(C(=O)N2Cc3cc(F)ccc3CC2C)o1 (stereo unspecified)	-9.907
CC(C)Cn1[nH]cc/c1=N\C(=O)CN1CCOC(Cn2cccn2)C1 (stereo unspecified)	19.87
CN(C)C(=O)CO[C@H]1CN(Cc2cccc(F)c2)[C@@H]2CCCO[C@H]12.O=C(O)C(F)(F)F	5.103
CC(Cn1cccn1)C(=O)N1CCC(Nc2cccnn2)CC1 (stereo unspecified)	-6.529
CC(C)c1nc2n(n1)CC(NCCc1cccs1)CC2 (stereo unspecified)	0.7675
COCCNC(=O)C1CN(Cc2csc(C)n2)Cc2ccnn2C1.O=C(O)C(F)(F)F (stereo unspecified)	0
Cc1cccc(N(C)Cc2nc3c(cnn3C)c(=O)[nH]2)c1C	-8.766
Cc1ccoc1-c1nnc(CNCCn2cccn2)o1	-4.902
CCCn1ncc(C(=O)N2CCN(C3CCCC3)CC2)c1C	4.008
COCCCC1(CO)CCCN(CCS(C)(=O)=O)C1 (stereo unspecified)	-5.665
O=C(NCC1CCOCC1)c1cc(-c2cccnc2)c2cnccc2n1	94.41
COc1cc(NC(=O)NCc2cc(C)oc2C)cc(OC)c1	-2.456
CCc1nc(C2CCCN(C(=O)c3cccc(C(N)=O)c3)C2)no1 (stereo unspecified)	115.3
Cn1cc(NC(=O)CCCc2cccs2)c(=O)n(C)c1=O	-5.332
O=C(NC(Cc1ccsc1)c1nccs1)C1CC1 (stereo unspecified)	111.3
Cc1cn([C@@H]2CC3(CCNCC3)OC[C@@]2(C)O)c(=O)[nH]c1=O	120.3
COc1cccc(CCNC(=O)CCS(=O)(=O)C2CCCC2)c1	1.804
Cc1ccc(C(NC(=O)[C@H]2CC[C@@H](O)CC2)c2cccnc2)cc1C (stereo partly specified)	-7.536
CC(C)CN1CC(O)CN(S(=O)(=O)c2ccc(F)cc2)CC1=O (stereo unspecified)	103.6
Cn1ccnc1CN1CCC2(CC1)CC(N1CCCC1)c1ccccc12 (stereo unspecified)	116.8
CN(C)C(=O)NCc1ncn2c1CN(S(C)(=O)=O)CCC2	2.726
CCC(CO)N(Cc1ccccn1)Cc1c[nH]nc1-c1ccc(F)cc1 (stereo unspecified)	-3.197
O=C(CCNC(=O)c1cccc(OC(F)F)c1)Nc1cccnc1	104.3
O=C(Nc1ccccc1OC(F)(F)F)C1CCS(=O)(=O)C1 (stereo unspecified)	4.045
Oc1cccc(CN2C[C@H]3CC[C@@H]2CN(Cc2ccc(F)cc2)C3)c1	7.382
CN(C)c1nc(N)nc(CSCCC(=O)Nc2ccc(F)cc2)n1	-6.74

SMILES	Percent Effect [%]
CCN(Cc1nnnn1C1CC1)c1cc(C)ccc1C	-3.19
Cn1cc(NS(=O)(=O)c2ccc(OC(F)(F)F)cc2)ccc1=O	-16.2
CN(CC(N)=O)C(=O)CCCn1ccc2cc(Cl)ccc21	-3.904
Cc1cc(NCC(=O)NCC(F)(F)F)nc(-c2ccncc2)n1	6.905
Cn1nc(Br)nc1Sc1ccccc1NC(=O)C1CC1	107.9
Cc1ccc2c(c1)nc1n2[C@@H](CNC(=O)c2cncnc2)COC1	-17.88
Cn1c(=O)c2c(n3ncnc13)NC(=O)CC2c1cccc(F)c1 (stereo unspecified)	120.7
O=C(N[C@@H]1CN(Cc2cccs2)[C@@H]2COC[C@@H]21)C1CCC1.O=C(O)C(F)(F)F	-6.502
CC1(C)CNC(=O)c2nc(-c3n[nH]c(=O)[nH]3)[nH]c2C1	-9.314
Cc1cc(C)n(CC2CCCN2C(=O)c2ccc(C(N)=O)cn2)n1 (stereo unspecified)	-1.212
Clc1cccc2c1CCN(Cc1nc(CC3CC3)no1)C2	-15.7
Cc1nc(C)n(CC2CCCCN2c2ncnc3ccsc23)n1 (stereo unspecified)	109.8
Cc1ccnn1CCC(=O)N1CCCC[C@@]2(C)[C@@H]1CCC(=O)N2C	76.68
O=C(NCCCC(=O)N1CCN(CC2CC2)c2ccccc21)C1CC1	-7.741
CC(O)CN1CCN(Cc2cccc(C(=O)N(C)C)c2)CC1 (stereo unspecified)	-11.87
COc1cc(CC(O)CC#N)c(OC)c2c1OCO2 (stereo unspecified)	-11.73
CC(C)n1cnc2c1C(C(=O)N1CCOCC1)N(CC1CC1)CC2.O=C(O)C(F)(F)F (stereo unspecified)	-10.07
COc1ccc(-c2nc3c([nH]2)CCCNC3=O)cc1OC	96.66
CC(=O)Nn1c(C)cc(CN2CCCN(Cc3ccncc3)CC2)c1C	19.43
CCN(CC)C(=O)N1CCN(CCc2ccncc2)CC1	2.653
Cc1nc2c(c(=O)n1C)CCN(C(=O)CCc1ccccc1O)CC2	-32.69
c1cc(-c2nnc3sc(CCN4CCCC4)nn23)ccn1	107.3
O=C(CCc1ccsc1)N1CCC(n2cc(CO)nn2)CC1	-0.2022
CCN(CCc1nc2cc(C)ccc2[nH]1)C(=O)[C@@H](N)CCSC	1.745
Cc1nc2cc(-c3nccn3C)nn2c(N2CCCC(CO)C2)c1C (stereo unspecified)	68.35
CN(C)C(=O)CO[C@H]1CN(Cc2ccoc2)[C@@H]2COC[C@H]12.O=C(O)C(F)(F)F	107.9

SMILES	Percent Effect [%]
COc1ccc(S(=O)(=O)N2CCn3nc(C)nc3C2)cc1C	-5.027
Cc1ccc2nc(C3CCCN3Cc3nnc(C)s3)[nH]c2c1 (stereo unspecified)	-155.9
CC(C)CC(NCc1cccs1)c1ccccn1 (stereo unspecified)	107.8
O=C(NCCOCCO)c1cccnc1Oc1ccc(Cl)cc1	144.4
COCCN(Cc1cccc(OCCO)c1)Cc1ccccc1F	0.9238
Cc1ncsc1C(=O)N1CCCC(n2cncn2)C1 (stereo unspecified)	88.89
COc1cccc(CN2CCC(c3nccn3C(C)C)CC2)c1	7.494
CCN(CCNC(=O)c1cccc(C)c1C)C1CC1	95.34
CCc1ccccc1NC(=O)NCc1nnc(SC)n1C	130.1
COCCC1(CO)CCCN(C(=O)c2cccnc2O)C1 (stereo unspecified)	1.104
CN(Cc1cc(Br)cn1C)C(=O)c1cc(Cl)ccn1	-3.777
Cc1nn(C)c(C)c1C1CCCN1CCOc1cccc(C#N)c1 (stereo unspecified)	-3.583
CC(OCC(F)(F)F)C(=O)Nc1ccc(-n2cncn2)nc1 (stereo unspecified)	-8.836
O=C([C@@H]1CCCO1)N1CCOCC2(CCN(Cc3cccnc3)C2)C1 (stereo partly specified)	95.11
Cc1nn(C)c2c(N(C)Cc3cccs3)nc(C3CC3)nc12	84.71
Cc1cc(C(=O)NC2CC(=O)N(C(C)C)C2=O)c(C)n1C(C)C (stereo unspecified)	-25.95
NC(=O)NC(=O)CCSCc1coc(-c2ccc(F)cc2)n1	75.11
Cc1ncccc1O[C@H]1CCN(C(=O)Cc2cccs2)CC[C@@H]1O	6.577
CCC(CNC(=O)COC)Oc1cccc(F)c1 (stereo unspecified)	-17.35
Cc1csc2c(=O)n(CCN3CCC(c4ccccc4)CC3)cnc12	21.54
CCCNC(=O)CSc1nnc2[nH]c(=O)cc(CC)n12	-17.32
Cc1ccc(N2CCC(C3CCN(CC(C)C)CC3)C2)nn1 (stereo unspecified)	-23.48
NC(=O)C(CNC(=O)CCc1ccccc1)Cc1ccc(F)cc1 (stereo unspecified)	119.3
